Several values for one entry are separate records, joined by “and”; a condition that tells them apart may be missing. Identical values can stand only once. Results filed as inconclusive are left out. A call without a number means that no potency is given here. More than one record can exist for a structure, and the calls need not agree. Activity calls are given as the source filed them. Unless noted, the call rests on the fitted dose curve; in most records, active means well fitted curve in the direction sought with a large enough effect in the repeat runs; inconclusive means weak or mixed curves; inactive means no such curve, though single readings can be large; an effect the other way counts as inactive or inconclusive.
Legend:
[1] = A CellTox Green Cytotoxicity Assay to monitor cytotoxicity in HepG2 cells - 8 hour (AID 1224890); further: nearly all actives have a fitted effect of over 45% in size; further: potency means the concentration at half of the fitted maximal effect
Method in brief: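 HepG2 cells were seeded together with the CellTox Green dye at 600 cells/well, left 5 h at 37 C/5% CO2, then given compounds in DMSO. Fluorescence from dye bound to dead-cell DNA was read repeatedly over 40 h of treatment at 37 C.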

[2] = qHTS assay to identify small molecule antagonists of the androgen receptor (AR) signaling pathway using the MDA cell line in the presence of 0.5 nM R1881 - cell viability counter screen (AID 1259242); further: nearly all actives have a fitted effect of over 45% in size; further: potency means the concentration at half of the fitted maximal effect
Method in brief: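 MDA-kb2 cells (human breast carcinoma, stably carrying MMTV-luciferase reporter) were exposed to compounds with 0.5 nM R1881 (final) for 16 hr at 37C, 0% CO2; viability then read as live-cell protease fluorescence (CellTiter-Fluor, 30 min) in the same wells.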

[3] = qHTS assay to identify small molecule phospholipidosis (PLD) inducers (AID 1259344; active means well fitted curve in the direction sought with a large enough effect; an effect the other way counts as inactive or inconclusive)
Method in brief: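 Fluorescent phospholipid staining (LipidTOX Red) measured by automated microscopy in fixed HepG2 cells after 24 h treatment; nuclei counterstained with Hoechst 33342; amiodarone as reference inducer.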

[4] = qHTS assay to identify small molecule HDAC inhibitors (AID 1259364); further: nearly all actives have a fitted effect of over 45% in size; further: potency means the concentration at half of the fitted maximal effect
Method in brief: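 Wild-type HCT-116 cells were plated overnight, exposed to compounds for 2 h at 37 °C, then given HDAC-Glo class I/II luminogenic reagent for 30 min at room temperature before luminescence was read.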

[5] = qHTS assay to identify small molecule HDAC inhibitors - cell viability counter screen (AID 1259365); further: series mostly up to about 92 µM; nearly all actives have a fitted effect of over 50% in size
Method in brief: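 Luminescence from CellTiter-Glo, developed 30min at room temperature, reports viability of wild-type HCT-116 cells treated 2hr with compounds at 37 C and 5% CO2 after overnight plating.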

[6] = qHTS assay to identify small molecule agonists of the sonic hedgehog signaling (Shh) pathway - cell viability counter screen (AID 1259366); further: nearly all actives have a fitted effect of over 50% in size; further: potency means the concentration at half of the fitted maximal effect
Method in brief: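 Cytotoxicity counter screen run in the same wells as the Shh reporter assay. NIH/3T3 cells carrying a Gli1 response element–driven luciferase were treated with DMSO-dissolved compounds for 24hr, and live-cell protease activity was measured with CellTiter-Fluor.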

[7] = qHTS assay to identify small molecule antagonists of the sonic hedgehog signaling (Shh) pathway - cell viability counter screen (AID 1259367); further: nearly all actives have a fitted effect of over 55% in size; further: potency means the concentration at half of the fitted maximal effect
Method in brief: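 Using CellTiter-Fluor, viability of Gli1-Luc reporter 3T3 cells is read by fluorescence in the wells used for the Shh luciferase assay. Treatment lasts 23 hr with conditioned medium, then reagent 1 hr at 37C.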

[8] = qHTS assay to identify small molecule antagonists of the estrogen receptor alpha (ER-alpha) signaling pathway using the BG1 cell line in the presence of 0.1 nM 17-beta-estradiol - cell viability counter screen (AID 1259241); further: nearly all actives have a fitted effect of over 40% in size; further: potency means the concentration at half of the fitted maximal effect
Method in brief: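 VM7Luc4E2, 4,000 cells/well, phenol red-free medium + 10% charcoal-stripped FBS; 24 hr plating; cpd + 0.1 nM E2 final, 22 hr 37C/5% CO2; CellTiter-Fluor 30 min, fluorescence.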

[9] = biological target: Estrogen receptor (Homo sapiens) (UniProt P03372); test: qHTS assay to identify small molecule antagonists of the estrogen receptor alpha (ER-alpha) signaling pathway using the BG1 cell line in the presence of 0.1 nM 17-beta-estradiol (AID 1259244); further: nearly all actives have a fitted effect of over 50% in size
Sequence of Estrogen receptor (Homo sapiens) (P03372 whole entry, looked up): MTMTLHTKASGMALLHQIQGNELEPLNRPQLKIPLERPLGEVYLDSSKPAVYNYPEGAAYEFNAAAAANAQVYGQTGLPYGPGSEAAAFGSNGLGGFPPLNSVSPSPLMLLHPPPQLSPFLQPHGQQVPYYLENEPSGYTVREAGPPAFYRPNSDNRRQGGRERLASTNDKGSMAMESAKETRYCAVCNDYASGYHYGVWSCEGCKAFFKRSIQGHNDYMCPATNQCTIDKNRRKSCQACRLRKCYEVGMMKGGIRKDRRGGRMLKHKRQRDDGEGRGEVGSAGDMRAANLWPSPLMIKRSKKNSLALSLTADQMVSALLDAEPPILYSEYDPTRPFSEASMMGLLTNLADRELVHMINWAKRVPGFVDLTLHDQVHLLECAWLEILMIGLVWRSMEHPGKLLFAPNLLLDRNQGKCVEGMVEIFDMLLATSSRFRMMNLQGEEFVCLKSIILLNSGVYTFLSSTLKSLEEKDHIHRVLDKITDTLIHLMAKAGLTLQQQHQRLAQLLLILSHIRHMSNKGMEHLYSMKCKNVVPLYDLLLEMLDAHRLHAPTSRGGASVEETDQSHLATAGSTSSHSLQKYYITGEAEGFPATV
Method in brief: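 VM7Luc4E2 cells (endogenous full-length ER-alpha, stable 4xERE-luciferase) were grown 5 days in phenol red-free medium with charcoal-stripped FBS, then exposed 22 h at 37C to compounds plus 0.1 nM (final) 17beta-estradiol; ONE-Glo luminescence read-out.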

O=C(c1ccc(OCCN2CCCCC2)cc1)c1c(-c2ccc(O)cc2)sc2cc(O)ccc12
Potency [1]: inactive | Potency [2]: 61.2 µM (active) and inactive | Potency [3]: inactive | Potency [4]: inactive | outcome [5]: inactive | Potency [6]: 24.4 µM (active) and 24.3 µM (active) and 11.9 µM (active) | Potency [7]: 24.4 µM (active) and 30.6 µM (active)

Cc1cc2nc3c(=O)[nH]c(=O)nc-3n(C[C@H](O)[C@H](O)[C@H](O)CO)c2cc1C
Potency [1]: 43.2 µM (active) and 40.5 µM (active) and 11.7 µM (active) | Potency [3]: inactive | Potency [4]: inactive | outcome [5]: inactive

c1cc(N(CC2CO2)CC2CO2)ccc1OCC1CO1 (stereo not given)
Potency [1]: inactive | Potency [8]: inactive | Potency [9]: inactive | Potency [4]: inactive | outcome [5]: inactive | Potency [6]: 61.1 µM (active) | Potency [7]: 27.3 µM (active)

OC(CCl)CCl
Potency [1]: inactive | Potency [8]: inactive | Potency [9]: inactive | Potency [4]: inactive | outcome [5]: inactive | Potency [6]: inactive | Potency [7]: inactive

CCOC(=O)C(C#N)=C(c1ccccc1)c1ccccc1
Potency [1]: inactive | Potency [8]: inactive | Potency [3]: inactive | outcome [5]: inactive | Potency [6]: inactive | Potency [7]: inactive

C/C=C/C(=O)O
Potency [1]: inactive | Potency [8]: inactive | Potency [4]: inactive | outcome [5]: inactive | Potency [6]: inactive | Potency [7]: inactive

O=C(c1ccccc1)c1ccc(O)cc1O
Potency [1]: inactive | Potency [8]: inactive | Potency [9]: inactive | outcome [5]: inactive | Potency [6]: inactive | Potency [7]: 55.5 µM (active) and inactive

COc1ccc(C(=O)CC(=O)c2ccc(C(C)(C)C)cc2)cc1
Potency [1]: inactive and 75.6 nM (active) | Potency [8]: inactive | Potency [3]: inactive | outcome [5]: inactive | Potency [6]: inactive | Potency [7]: inactive

OC[C@H]1O[C@@H]2O[C@H]3[C@H](O)[C@@H](O)[C@@H](O[C@H]4[C@H](O)[C@@H](O)[C@@H](O[C@H]5[C@H](O)[C@@H](O)[C@@H](O[C@H]6[C@H](O)[C@@H](O)[C@@H](O[C@H]7[C@H](O)[C@@H](O)[C@@H](O[C@H]8[C@H](O)[C@@H](O)[C@@H](O[C@H]1[C@H](O)[C@H]2O)O[C@@H]8CO)O[C@@H]7CO)O[C@@H]6CO)O[C@@H]5CO)O[C@@H]4CO)O[C@@H]3CO
Potency [1]: inactive | Potency [8]: inactive | Potency [3]: inactive | Potency [4]: inactive | outcome [5]: inactive | Potency [6]: inactive | Potency [7]: inactive

COc1c(Cl)c(Cl)c(Cl)c(Cl)c1Cl
Potency [1]: inactive | Potency [8]: inactive | Potency [4]: inactive | outcome [5]: inactive | Potency [6]: inactive | Potency [7]: inactive

O=C(c1ccccc1)c1ccccc1O
Potency [1]: inactive | Potency [8]: inactive | outcome [5]: inactive | Potency [6]: inactive | Potency [7]: inactive

CC(=O)O[C@]1(C(C)=O)CC[C@H]2[C@@H]3C=C(Cl)C4=CC(=O)[C@@H]5C[C@@H]5[C@]4(C)[C@H]3CC[C@@]21C
Potency [1]: inactive | Potency [8]: inactive | Potency [4]: inactive | outcome [5]: inactive | Potency [6]: inactive | Potency [7]: inactive

C[C@]12CC[C@H]3[C@@H](CCC4=CC(=O)CC[C@@]43C)[C@@H]1CC[C@@H]2C(=O)CO
Potency [1]: inactive | Potency [8]: inactive | Potency [9]: inactive | Potency [3]: inactive | Potency [4]: inactive | outcome [5]: inactive | Potency [6]: inactive | Potency [7]: inactive

COc1cccc2c1C(=O)c1c(O)c3c(c(O)c1C2=O)C[C@@](O)(C(=O)CO)C[C@@H]3O[C@H]1C[C@H](N)[C@H](O)[C@H](C)O1
Potency [1]: inactive | Potency [8]: 11.9 µM (active) | Potency [9]: inactive | Potency [3]: inactive | Potency [4]: inactive and 11.9 µM (active) | outcome [5]: inactive | Potency [6]: 967 nM (active) and 9.44 µM (active) | Potency [7]: 967 nM (active) and 6.68 µM (active)

CN(C)c1nc(N(C)C)nc(N(C)C)n1
Potency [1]: inactive | Potency [8]: inactive | Potency [3]: inactive | outcome [5]: inactive | Potency [6]: inactive | Potency [7]: inactive
